Compounds with a hit are over-represented: about 6.5% of the library has one in this group of screens.
HT1080NT lethal: kills 2HG-producing HT-1080-NT fibrosarcoma cells; 360,000 tested, 1.6% active; Potency, µM (series often up to 46.1 µM), most hits filed as cytotoxic; HT-1080-NT fibrosarcoma viability, CellTiter-Glo ATP luminescence, 48 h;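 further: NT is the 2HG producing partner of a matched IDH1 knockdown line; nearly all actives have a fitted effect of over 55% in size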
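Luminescent CellTiter-Glo readout after 48 hours of compound exposure at 37 degrees C defined viability of HT-1080-NT cells. Activity was normalized to DMSO wells and cell-free media wells; concentration-response curves were fitted and assigned curve classes.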
TGFb SMAD3 inh: TGF-b pathway inhibition; HepG2 CAGA-GFP TGF-b/SMAD3 reporter, GFP fluorescence, 18 h; TGF-beta stimulated, 500 pg/mL final; Potency, µM (doses to about 46.1 µM), most hits filed as inhibitors; 410,000 tested, 1.2% active; AID 588855; further: nearly all actives have a fitted effect of over 65% in size
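Inhibition was scored as loss of TGF-beta-induced (500 pg/mL final, 18 hours, 37 degrees C) GFP in HEPG2 cells carrying a CAGA-GFP reporter, in DMEM with 1% FBS. Well GFP was summed per cell; Activity was normalised to unstimulated and stimulated DMSO wells, then concentration-response fitting.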
HT1080 IDH1KD tx: HT-1080 IDH1 knockdown cell toxicity (counter line); HT-1080 IDH1 knockdown viability, ATP luminescence, 48 h; Potency, µM (highest dose often 46.1 µM), actives largely listed as cytotoxic; 360,000 tested, 2% active
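Knockdown cells (IDH1KD HT-1080) received compounds 2 h after plating at 750 cells/well and were kept 48 h at 37 °C in 5% FBS RPMI. A CellTiter-Glo luminescence read gave % activity for curve fitting.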
Giardia killer: Giardia lamblia killing | 340,000 tested, 0.15% active | Giardia lamblia trophozoite viability | AID 540267 | activity change, % at 7.66 µM, hits read low; in the data active means activity change below about -80%; inconclusive means between about -30% and that limit;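 further: parasites exposed to compound for two days anaerobically before the ATP read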
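Compounds were tested on trophozoites seeded at 100 cells/well and held 48 hrs at 37 deg C anaerobically. An ATP-based luminescent kit measured the remaining live cells.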
HepG2 tox: HepG2 cytotoxicity, counter-screen for TGF-b inhibitors; HepG2 CAGA-GFP viability, ATP luminescence, 18 h; Potency, µM (highest dose often 46.1 µM), hits mostly cytotoxic; 410,000 tested, 0.76% active; AID 588856
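HepG2 CAGA-GFP cells (1000/well, DMEM with 1% FBS) received compound, then TGF-beta at 500 pg/mL final, and were incubated 18 hours at 37 degrees C. Viability was read by CellTiter-Glo luminescence. Media-only wells were set as complete cell-killing and DMSO as no toxicity.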
IL-1B inflam inh: inhibitors of inflammasome signaling (IL-1 beta secretion); activity change, % at 57.5 µM; 360,000 tested, 4.7% active; THP-1 LPS/ATP IL-1B secretion, AlphaLISA, 16 h; stronger effect = lower value; in the data active means activity change below about -50%; inconclusive means mostly about -30% to -49%
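Secreted IL-1B measured by AlphaLISA bead assay after 16 h compound exposure of THP-1 cells; compounds (final up to 57.5 uM) added 1 h before LPS (250 ng/mL) and ATP (1.25 mM) stimulation; lower signal means less secretion.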
Large screens that a line does not name were inactive; ! = a repeat was not active. Unless noted, the call rests on the fitted dose curve; in most records, active means well fitted curve in the direction sought with a large enough effect; inconclusive means small, poorly fitted or top-dose-only effect, or another doubt; inactive means no such curve, though single readings can be large; an effect the other way counts as inactive or inconclusive.

CC(C)OC(=O)c1ccc(Cn2nnc3sc4c(c3c2=O)CCCC4)cc1	none (no result: HT1080NT lethal, HT1080 IDH1KD tx, Giardia killer, IL-1B inflam inh)
Cc1csc(N/N=C/c2ccc([N+](=O)[O-])cc2)n1	HT1080NT lethal inconclusive, HT1080 IDH1KD tx inconclusive
CCCS(=O)(=O)c1nc(S(=O)(=O)c2ccc(C)cc2)c(N2CCOCC2)s1	IL-1B inflam inh -73.7
Fc1ccc(N2CCN(Cc3cn[nH]c3-c3ccccc3)CC2)cc1	none
COc1cccc(NC(=O)CN(C)C(=O)CCC(=O)c2cc(C)sc2C)c1	none
Cc1cccc(Nc2nc(NCCCN3CCOCC3)nc(N)c2[N+](=O)[O-])c1	TGFb SMAD3 inh inconclusive, IL-1B inflam inh -80
CC1=CC(=C2C(=O)c3ccccc3C2=O)C=C(C)N1Cc1ccco1	TGFb SMAD3 inh inconclusive, IL-1B inflam inh -62
Cc1cc(Cl)ccc1OCC(=O)Nc1cccc(S(=O)(=O)NC2=NCCCCC2)c1	TGFb SMAD3 inh inconclusive, IL-1B inflam inh -71
CC1CC(C)CN(CCOc2cccc(Cl)c2Cl)C1 (configuration not stated)	IL-1B inflam inh -68
COc1ccc(N(C(=O)COc2ccccc2)C2C=CS(=O)(=O)C2)c(OC)c1 (configuration not stated)	none
O=C1NC(Cc2c[nH]c3ccccc23)C(=O)N1Cc1cccc2ccccc12 (configuration not stated)	HT1080NT lethal inconclusive, TGFb SMAD3 inh inconclusive, HT1080 IDH1KD tx inconclusive, IL-1B inflam inh -101
CCCSCCCNC(=O)C1CCCN(c2nn3cc(-c4ccc(OC)cc4)nc3s2)C1 (configuration not stated)	none (no result: HT1080NT lethal, HT1080 IDH1KD tx, Giardia killer, IL-1B inflam inh)
Cc1ccnn1-c1ccc(C(=O)NCC(c2ccco2)N2CCCC2)cc1 (configuration not stated)	none
CCC(C)NC(=O)CCn1c(-c2ccc(F)cc2)cc(C(C)=O)c1C (configuration not stated)	TGFb SMAD3 inh inconclusive
O=C(c1ccccc1)c1ccc(-n2cnnc2)c([N+](=O)[O-])c1	IL-1B inflam inh -78
C/C(CC(=O)Nc1ccc(Cl)c(C(F)(F)F)c1)=N\NC(=O)c1cc2ccccc2cc1O	HT1080NT lethal inconclusive, TGFb SMAD3 inh inconclusive, HT1080 IDH1KD tx 16µM
CCc1cccc(NC(=O)C(Cc2ccccc2)NS(=O)(=O)c2ccc3c(c2)c(=O)n(C)c(=O)n3C)c1 (configuration not stated)	TGFb SMAD3 inh 4.5µM (no result: HT1080NT lethal, HT1080 IDH1KD tx, Giardia killer, IL-1B inflam inh)
CC(SC1=NCCN1S(=O)(=O)c1ccccc1)c1ccccc1 (configuration not stated)	none
CCn1c(CNC(C)=O)nnc1SCC(=O)c1ccc(Br)cc1	HT1080NT lethal 13µM, HT1080 IDH1KD tx inconclusive, HepG2 tox 22µM
N#CC(C#N)=Cc1cn(-c2ncc(C(F)(F)F)cc2Cl)c2ccccc12	HT1080NT lethal inconclusive
O=[N+]([O-])c1ccc2[nH]cc(S(=O)(=O)N3CCN(c4cccc(Cl)c4)CC3)c2c1	HT1080NT lethal 21µM, TGFb SMAD3 inh inconclusive, HT1080 IDH1KD tx 23µM, IL-1B inflam inh -96
CC1CCCN(c2sc(S(C)(=O)=O)nc2S(=O)(=O)c2ccc(Cl)cc2)C1 (configuration not stated)	IL-1B inflam inh -70.7
CCCOc1ccc(/C=N/Nc2cccc([N+](=O)[O-])c2)c(O)c1	HT1080NT lethal 15µM, TGFb SMAD3 inh inconclusive, HT1080 IDH1KD tx 13µM, IL-1B inflam inh -96
CCCOc1ccc(-c2cc(C(F)(F)F)c(C#N)c(SCC(=O)O)n2)cc1	IL-1B inflam inh -71
CC(=Cc1ccccc1)C=C1SC(=S)N(CCCC(=O)Nc2ccc(C(=O)O)c(O)c2)C1=O	TGFb SMAD3 inh inconclusive (no result: Giardia killer)
Nc1ncnc2c1nc(-c1ccccc1)n2C1OC(CO)C(O)C1O (configuration not stated)	HT1080 IDH1KD tx inconclusive, IL-1B inflam inh -50.4 (no result: Giardia killer)
Cc1ccc(-n2nc3c(N4CCC(C(=O)NCCc5ccccc5C)CC4)nnc(C)c3c2C)cc1	TGFb SMAD3 inh 4.5µM!
O=C1NC(c2ccccc2Cl)=N/C1=C/c1ccco1	TGFb SMAD3 inh inconclusive, HepG2 tox 18µM
COc1ccccc1/C=C(/C#N)C(=O)O	HT1080 IDH1KD tx inconclusive
O=C(COc1ccc(Cl)cc1)Nc1cccc(S(=O)(=O)NC2=NCCCCC2)c1	none
CS(=O)(=O)c1ccc(N)c(SSc2cc(S(C)(=O)=O)ccc2N)c1	IL-1B inflam inh -95
COc1ccc2[nH]c3c(NCCCOC(C)C)ncnc3c2c1	HT1080NT lethal inconclusive, HT1080 IDH1KD tx inconclusive, IL-1B inflam inh -67
O=C(Cn1nc(Cc2cccnc2)c2ccccc2c1=O)Nc1ccc2c(c1)OCO2	IL-1B inflam inh inconclusive
COc1ccc(-c2nn3c(C4CCCCC4)nnc3s2)cc1OC	none
CC(=O)Nc1ccc(S(=O)(=O)N2CCN(CC3CC4C=CC3C4)CC2)cc1 (configuration not stated)	TGFb SMAD3 inh inconclusive
Fc1ccc(C(CCNCc2ccccn2)c2ccc(Cl)cc2)cc1 (configuration not stated)	HT1080NT lethal 18µM, TGFb SMAD3 inh inconclusive, HT1080 IDH1KD tx 21µM, HepG2 tox 13µM, IL-1B inflam inh -90
CCCCN1C(=N)N([C@@H](CN2CCC[C@H]2CN2C(N)=NC[C@@H]2Cc2ccccc2)C(C)C)C[C@H]1Cc1ccccc1	TGFb SMAD3 inh inconclusive
COc1ccc(Br)cc1C(C[N+](=O)[O-])c1c(N)n(C)c(=O)n(C)c1=O (configuration not stated)	HT1080NT lethal inconclusive, TGFb SMAD3 inh 10µM, HT1080 IDH1KD tx inconclusive, HepG2 tox 16µM, IL-1B inflam inh -83
COc1ccc(CCCNC(=O)C2Cc3c(-c4ccc5c(c4)OCO5)ccnc3O2)cc1 (configuration not stated)	HT1080NT lethal 9.2µM, HT1080 IDH1KD tx 5.8µM (no result: Giardia killer)
NC(=O)SCC(=O)Nc1ccccc1C(=O)O	none
O=C(CSC1=NCCS1)N1N=C(c2cccs2)CC1c1ccc(F)cc1 (configuration not stated)	TGFb SMAD3 inh inconclusive, IL-1B inflam inh -65.7 (no result: Giardia killer)
Cc1cc(=O)oc2c(C(=O)/C=C\c3cccs3)c(O)ccc12	HT1080NT lethal inconclusive, HT1080 IDH1KD tx 21µM, IL-1B inflam inh -99
Fc1ccc(NC(=S)N2CCCN(c3ccc(C(F)(F)F)cn3)CC2)c(F)c1	HT1080NT lethal 23.1µM, TGFb SMAD3 inh inconclusive, HT1080 IDH1KD tx inconclusive
O=C1S/C(=C\C=C\c2ccco2)C(=O)N1c1ccc(O)cc1	HT1080NT lethal inconclusive, HT1080 IDH1KD tx inconclusive, IL-1B inflam inh -97
COC(=O)c1ccc(CN2CCC(CO)(CCOc3ccccc3)CC2)cc1	none
Cc1cc(C(=O)N/N=C/c2cc([N+](=O)[O-])ccc2O)c2ccccc2n1	HT1080NT lethal inconclusive, TGFb SMAD3 inh inconclusive, HT1080 IDH1KD tx inconclusive
CCOC(=O)N1CCC(N2Cc3cccc(C(=O)NCC4CCN(CC(C)C)C4)c3C2=O)CC1 (configuration not stated)	none

Compound activity: PubChem, National Center for Advancing Translational Sciences (NCATS)
